Reference: PubChem BioAssay

Columns and labels:
[1] = tested on: Human papillomavirus type 1a protein E7 (residues 44-93); assay: HPV1a E7 fragment binders on microarrays, primary screen, biochemical, small-molecule microarray, residues 44-93, 635 nm fluorescence (AID 1108); conditions: small-molecule microarray binding, fluorescence 635 nm; higher = more signal;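 note: E7 fragment applied at 1 µg/mL in TBST for 1 h at 4 C; score combines spot fluorescence with its signal to noise ratio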
[2] = modulators of HCV replicon luciferase signal, primary screen, HCV replication inhibitor project, Huh7 cells, luciferase reporter (AID 1109); conditions: 48 h, higher = more signal;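 note: huh7 hepatoma cells harbouring a luciferase neomycin HCV replicon reporter; luciferase luminescence as measure of HCV replicon replication; test concentration not given here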
[3] = target: Left-right determination factor 2 (Homo sapiens) (UniProt O00292); assay: LEFTY2 binders on small-molecule microarrays, primary screen, biochemical, small-molecule microarray, 635 nm fluorescence scan (AID 1110); conditions: LEFTY2 binding, higher = more signal
[4] = target: Calmodulin-1 (Homo sapiens) (UniProt P0DP23); assay: CALM1 binders on microarrays, EGTA buffer, profiling panel, biochemical, small-molecule microarray, Cy5-labelled CALM1 (AID 1111); conditions: Cy5-CALM1 binding fluorescence, higher = more signal;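 note: labelled calmodulin applied in Tris saline Tween buffer holding calcium plus EGTA and DTT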
[5] = target: Calmodulin-1 (Homo sapiens) (UniProt P0DP23); assay: calcium-bound CALM1 binders on microarrays, profiling panel, artefact control for SMM control-protein annotation, biochemical, small-molecule microarray, Cy5-labelled CALM1, plus calcium (AID 1112); conditions: Cy5-CALM1 binding fluorescence, higher = more signal;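 note: score merges spot fluorescence with signal to noise from triplicate slides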
[6] = small-molecule microarray binders of probe aWnt5a, primary screen, biochemical, biotinylated probe, 635/667 nm fluorescence (AID 1113); conditions: higher = more signal;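 note: score merges 667 nm fluorescence intensity with signal-to-noise per printed feature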
[7] = small-molecule microarray binders of probe aShh, primary screen, biochemical, biotinylated probe, 635/667 nm fluorescence (AID 1114); conditions: higher = more signal;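 note: probe is biotin-labelled aShh protein from a stem cell growth factor screen; measures binding of labelled protein to compounds printed on the slide; score merges feature fluorescence at 667 nm with signal-to-noise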
[8] = small-molecule microarray binders of probe aNog, primary screen, biochemical, biotinylated probe, 635/667 nm fluorescence (AID 1115); conditions: higher = more signal;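 note: probe is biotinylated aNog protein used at 0.15 µg/mL for 1 h at 4 C; z-score combines 667 nm fluorescence of each spot with its signal to noise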
[9] = target: Torsin-1A-interacting protein 1 (Homo sapiens) (UniProt Q5JTV8); assay: LAP1 binders from COS7 cell lysate, primary screen, small-molecule microarray, 635/667 nm fluorescence (AID 1116); conditions: COS7-hLAP1 lysate binding, 635 nm fluorescence, higher = more signal
[10] = target: Alpha-bungarotoxin (Bungarus multicinctus) (UniProt P60615); assay: alpha-bungarotoxin binders on microarray, profiling panel, artefact control for SMM control protein annotation, biochemical, small-molecule microarray, Alexa647 label, 635/667 nm fluorescence (AID 1117); conditions: alpha-BTX-A647 binding fluorescence, higher = more signal
Chain of Alpha-bungarotoxin (Bungarus multicinctus) (P60615 whole entry, looked up): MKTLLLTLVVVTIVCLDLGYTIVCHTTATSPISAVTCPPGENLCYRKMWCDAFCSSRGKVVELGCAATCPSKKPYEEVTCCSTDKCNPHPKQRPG

Chain of Left-right determination factor 2 (Homo sapiens) (O00292 whole entry, looked up): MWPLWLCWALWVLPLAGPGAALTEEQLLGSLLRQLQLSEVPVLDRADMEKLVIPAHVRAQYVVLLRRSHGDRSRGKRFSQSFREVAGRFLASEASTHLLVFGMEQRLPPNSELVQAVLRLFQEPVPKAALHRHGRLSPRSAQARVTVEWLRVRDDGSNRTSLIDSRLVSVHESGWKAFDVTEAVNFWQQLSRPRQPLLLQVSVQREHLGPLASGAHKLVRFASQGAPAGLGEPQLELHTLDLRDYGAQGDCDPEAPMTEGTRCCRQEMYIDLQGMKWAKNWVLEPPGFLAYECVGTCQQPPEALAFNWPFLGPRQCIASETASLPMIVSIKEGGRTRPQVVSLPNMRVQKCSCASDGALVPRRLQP
Chain of Torsin-1A-interacting protein 1 (Homo sapiens) (Q5JTV8 whole entry, looked up): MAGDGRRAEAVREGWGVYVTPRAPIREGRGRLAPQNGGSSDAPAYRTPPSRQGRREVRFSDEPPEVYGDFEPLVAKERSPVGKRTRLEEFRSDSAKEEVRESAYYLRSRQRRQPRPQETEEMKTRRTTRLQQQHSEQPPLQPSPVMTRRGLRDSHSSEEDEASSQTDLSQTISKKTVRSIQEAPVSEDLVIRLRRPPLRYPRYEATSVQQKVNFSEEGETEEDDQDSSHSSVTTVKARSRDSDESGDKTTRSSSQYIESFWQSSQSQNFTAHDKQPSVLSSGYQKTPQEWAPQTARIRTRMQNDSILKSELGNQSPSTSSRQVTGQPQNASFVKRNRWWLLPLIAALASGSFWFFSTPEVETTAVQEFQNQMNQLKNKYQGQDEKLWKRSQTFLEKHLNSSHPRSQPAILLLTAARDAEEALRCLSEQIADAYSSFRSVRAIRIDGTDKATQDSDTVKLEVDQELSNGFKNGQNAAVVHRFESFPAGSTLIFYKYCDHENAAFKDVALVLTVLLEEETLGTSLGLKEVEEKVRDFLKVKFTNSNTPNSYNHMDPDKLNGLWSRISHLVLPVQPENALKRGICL

| SMILES | composite z-score [1] | z-score [2] | composite z-score [3] | composite z-score [4] | composite z-score [5] | composite z-score [6] | composite z-score [7] | composite z-score [8] | composite z-score [9] | composite z-score [10] |
| --- | --- | --- | --- | --- | --- | --- | --- | --- | --- | --- |
| O=C1C[C@@](C(=O)O)(c2ccc([N+](=O)[O-])cc2)[C@@H](c2ccc(CO)cc2I)N1C1CCCCC1 | -0.549 | -1.32 | -0.27 | 1.6 | 0.734 | 0.0194 | -0.299 | -0.103 | -0.126 | 1.28 |
| CCOC1=C2C(c3ccc(C)cc3)N(S(=O)(=O)c3ccc(C)cc3)CC2n2c(=O)n(-c3ccccc3)c(=O)n2C1 (stereo not given) | 1.32 | -1.1 | 0.584 | 0.683 | -0.332 | 0.0244 | -0.0866 | 0.664 | 0.582 | 1.42 |
| Cc1ccc(F)cc1S(=O)(=O)N[C@@H]1CCN(Cc2ccc(C(F)(F)F)cc2)C1 | -0.237 | -2.01 | -0.0209 | -1.3 | -0.904 | -0.152 | 0.0723 | -0.311 | -0.0249 | -0.536 |
| O=C1OCCC=C[C@H]2OC34C=CCN(c5ccc6ccccc6c5)C(=O)[C@H]3N(CCCCCCO)C(=O)[C@@H]4C12 (stereo not given in full) | 0.404 | 0.0919 | -0.431 | -0.611 | -0.321 | -0.176 | -0.0337 | -0.201 | 0.164 | -1.37 |
| C=C(CCCC)/C(=C/C[C@@H](OC(=O)c1ccncc1)c1ccc(CO)o1)c1cc(C(=O)OC)ccc1OC | 0.277 | -1.73 | 1.02 | 1.19 | -0.759 | -0.0445 | -0.0011 | -0.216 | 0.774 | 1.59 |
| COc1ccc(C(=O)Nc2cccc(CN3C(=O)[C@@]4(O[C@@H](CC(=O)N5Cc6ccccc6C[C@H]5CO)[C@H]([Si](C)(C)c5ccc(OC)cc5)[C@H]4C)c4ccccc43)c2)cc1 | -0.296 | -3.74 | 0.904 | -0.0023 | -0.68 | -0.0643 | 0.353 | 0.118 | 0.965 | 1.27 |
| O=C(CS)NCCCCCNC(=O)[C@H]1C[C@H]2C(=O)N[C@@H](Cc3ccccc3)C(=O)N2[C@H]1c1cccc(OCCO)c1 | 0.729 | -0.24 | 1.03 | -0.137 | -0.358 | 0.0388 | -0.153 | -0.259 | 1.12 | 0.656 |
| COCCCNC(=O)[C@]1(Cc2ccccc2N=[N+]=[N-])N=C(c2ccc(OCCCO)cc2)O[C@@H]1c1ccccc1CN=[N+]=[N-] | 1.45 | -3.09 | 0.331 | 1.5 | 0.813 | 0.0952 | 0.496 | 0.555 | 1.39 | 1.01 |
| CCOC(=O)C1=CC[C@@H](c2ccccc2)N(S(=O)(=O)c2ccc(C)cc2)[C@H]1c1ccc(C#N)cc1 | 1.2 | -2.11 | -0.266 | 1.95 | 1 | -0.0236 | 0.385 | 0.621 | 1.48 | 1.84 |
| CC(C)(C)OC(=O)CC[C@@]1(C(=O)NCC(O)CO)N=C(c2ccc(OCCCO)cc2)O[C@@H]1c1ccccc1 (stereo not given in full) | 1.36 | 0.821 | -0.452 | -0.0155 | 0.924 | -0.0685 | 0.223 | 0.487 | 3.12 | 1.04 |
| C=C[C@H](C)[C@H](O)c1ccc(OCCO)cc1 | -2.7 | -1.54 | -1.42 | -0.215 | 0.486 | -0.139 | -0.108 | -0.278 | -1.26 | -1.27 |
| C/C=C/[C@H](CCn1cc([C@H](O)c2ccccc2)nn1)[Si](C)(C)c1ccc(OC)cc1 | -0.0636 | -1.78 | -0.915 | -1.41 | -1.41 | -0.233 | -0.0769 | -0.272 | -0.66 | -0.977 |
| C=C(C(=O)CC[C@@H](OC(=O)c1cccnc1)c1ccc(OCCO)cc1)C(C)C | 0.16 | -4.49 | 0.286 | -0.277 | -1.85 | -0.0145 | -0.0035 | -0.0863 | 2.09 | 0.46 |
| C=C(CCCC)C(=O)CC[C@H](OC(=O)c1ccccc1-c1ccccc1C(=O)O)c1ccc(CO)o1 | 1.42 | -0.872 | 0.645 | 0.856 | -0.771 | -0.0458 | -0.108 | 0.238 | 0.876 | 1.65 |
| COc1ccc([Si](C)(C)[C@H]2[C@H](CC(=O)N3Cc4ccccc4C[C@H]3CO)O[C@@]3(C(=O)N(Cc4cccc(I)c4)c4ccccc43)[C@@H]2C)cc1 | 0.276 | -3.8 | 0.947 | -0.551 | 1.49 | -0.124 | 0.0815 | -0.1 | 0.225 | -0.0241 |
| O=C1C2C=CC(C(O)c3ccc(B(O)O)cc3)N(Nc3ccc([N+](=O)[O-])cc3)C2C(=O)N1c1ccccc1 (stereo not given) | 1.38 | -4.39 | 0.528 | 0.394 | 0.218 | -0.0107 | -0.0146 | 0.46 | 0.151 | 0.435 |
| [N-]=[N+]=NCc1ccccc1C[C@]1(C(=O)NCC(O)CO)COC(c2ccc(OCCCO)cc2)=N1 (stereo not given in full) | 0.912 | -1.84 | -0.645 | 2.44 | 0.911 | 0.188 | -0.0341 | 1.17 | 3.34 | 3.01 |
| CCCCCCC#C[Si](O[C@H](c1ccccc1)c1cn([C@H](C)c2ccccc2)nn1)(C(C)C)C(C)C | 0.444 | -1.57 | 0.434 | -0.193 | -0.455 | 0.0317 | -0.138 | -0.139 | -0.0802 | -0.0777 |
| CC(C)N1C(=O)c2ccccc2[C@](C)(C(=O)NC2CC2)[C@@H]1c1ccc(CO)cc1 | 0.591 | -0.479 | 0.0197 | 0.391 | -0.34 | -0.096 | -0.138 | 0.214 | 0.507 | 0.931 |
| C=CC[C@@]1(C(N)=O)N=C(c2ccc(OCCCO)cc2)O[C@@H]1c1ccccc1N=[N+]=[N-] | -0.42 | 1.51 | 0.362 | -0.151 | -0.471 | 0.0825 | -0.148 | 1.1 | 2.04 | 0.673 |
| C=CC[C@@]1(C(=O)OC)N=C(c2ccc(OCCCO)cc2)O[C@@H]1c1ccccc1CN=[N+]=[N-] | 1.14 | -2.02 | -0.0045 | -0.517 | -0.896 | -0.144 | -0.0553 | -0.24 | 0.798 | 0.389 |
